Experimental data published in the supplement of paper PMC10849652.
Of roughly 8,800 targets only a part is listed; those with a hit were picked by preference. About 0.5% of all pairs of compound and target were hits. Unmarked numbers belong to inactive results.

Compound: CCn1cc(-c2ccnc3[nH]c(-c4cccc(CN(C)C)c4)cc23)c(-c2ccc(NC(=O)N(C)C)cc2)n1
Test: log2 fold change, soluble protein after heating vs DMSO (PISA); higher = thermal stabilisation; K562 lysate, 10 uM; active = over 0.2 and 3.5 SD of the protein, either way, in both replicates (recomputed)
How it was run: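 Pellets of K562 cells were dounce-homogenised in PBS pH 7.4 with 1 mM MgCl2, and the crude extract was held at 1 mg/mL protein for a 30 min treatment with 10 μM compound. Aliquots were heated for 3 min over 48°C-58°C and pooled before NP-40 was added to 0.5% at 4°C. The supernatant from 21,000xg for 90 min was quantified by TMTpro 16plex LC-MS/MS with channel sums equalised. Values are reported from duplicates as log-two fold change in thermal stability relative to solvent controls.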

Chain of UniProt Q9BSG0 (Q9BSG0 whole entry, looked up): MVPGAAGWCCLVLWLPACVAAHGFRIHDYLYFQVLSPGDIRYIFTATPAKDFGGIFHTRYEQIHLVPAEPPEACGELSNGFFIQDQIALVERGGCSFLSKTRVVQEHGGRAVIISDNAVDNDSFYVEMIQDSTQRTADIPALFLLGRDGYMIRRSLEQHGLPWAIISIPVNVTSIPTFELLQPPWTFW
Chain of UniProt Q99755 (Q99755 whole entry, looked up): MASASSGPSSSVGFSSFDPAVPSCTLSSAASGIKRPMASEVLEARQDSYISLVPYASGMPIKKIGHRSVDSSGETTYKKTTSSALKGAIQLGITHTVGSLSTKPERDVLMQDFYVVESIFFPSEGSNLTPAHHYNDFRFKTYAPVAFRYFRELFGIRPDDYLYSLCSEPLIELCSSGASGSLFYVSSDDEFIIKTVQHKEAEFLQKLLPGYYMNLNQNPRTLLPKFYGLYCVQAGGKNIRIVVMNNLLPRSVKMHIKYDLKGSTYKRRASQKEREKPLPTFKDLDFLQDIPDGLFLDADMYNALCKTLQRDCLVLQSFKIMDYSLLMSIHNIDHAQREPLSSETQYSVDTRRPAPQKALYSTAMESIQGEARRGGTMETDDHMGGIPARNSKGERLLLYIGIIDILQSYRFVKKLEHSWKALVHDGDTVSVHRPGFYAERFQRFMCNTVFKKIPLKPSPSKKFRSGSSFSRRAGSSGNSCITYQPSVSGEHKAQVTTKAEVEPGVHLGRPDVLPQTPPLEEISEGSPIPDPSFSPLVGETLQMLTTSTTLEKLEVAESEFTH
Chain of UniProt P54277 (P54277 whole entry, looked up): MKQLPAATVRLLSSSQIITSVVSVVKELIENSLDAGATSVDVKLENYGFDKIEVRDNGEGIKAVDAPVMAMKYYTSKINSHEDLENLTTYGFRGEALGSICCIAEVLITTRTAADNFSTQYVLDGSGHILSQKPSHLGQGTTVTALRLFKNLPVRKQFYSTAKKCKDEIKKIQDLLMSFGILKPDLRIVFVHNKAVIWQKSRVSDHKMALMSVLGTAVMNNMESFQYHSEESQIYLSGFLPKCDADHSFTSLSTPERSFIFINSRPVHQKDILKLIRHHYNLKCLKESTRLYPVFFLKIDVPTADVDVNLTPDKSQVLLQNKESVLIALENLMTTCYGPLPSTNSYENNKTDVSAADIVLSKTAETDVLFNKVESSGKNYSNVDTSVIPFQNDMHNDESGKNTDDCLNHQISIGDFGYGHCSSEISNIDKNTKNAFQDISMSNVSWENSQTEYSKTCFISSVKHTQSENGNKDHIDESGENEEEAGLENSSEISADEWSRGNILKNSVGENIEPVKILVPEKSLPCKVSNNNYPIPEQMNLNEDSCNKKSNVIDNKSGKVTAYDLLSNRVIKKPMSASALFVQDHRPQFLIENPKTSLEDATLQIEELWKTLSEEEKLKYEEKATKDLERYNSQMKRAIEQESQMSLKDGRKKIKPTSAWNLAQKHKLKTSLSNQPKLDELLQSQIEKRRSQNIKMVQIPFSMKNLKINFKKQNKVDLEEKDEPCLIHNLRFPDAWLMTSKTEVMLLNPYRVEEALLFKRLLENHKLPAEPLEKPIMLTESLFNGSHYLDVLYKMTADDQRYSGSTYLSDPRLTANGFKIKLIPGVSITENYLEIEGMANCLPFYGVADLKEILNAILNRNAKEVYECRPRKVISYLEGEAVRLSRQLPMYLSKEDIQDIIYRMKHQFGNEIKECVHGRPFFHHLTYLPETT
Chain of UniProt P48736 (P48736 whole entry, looked up): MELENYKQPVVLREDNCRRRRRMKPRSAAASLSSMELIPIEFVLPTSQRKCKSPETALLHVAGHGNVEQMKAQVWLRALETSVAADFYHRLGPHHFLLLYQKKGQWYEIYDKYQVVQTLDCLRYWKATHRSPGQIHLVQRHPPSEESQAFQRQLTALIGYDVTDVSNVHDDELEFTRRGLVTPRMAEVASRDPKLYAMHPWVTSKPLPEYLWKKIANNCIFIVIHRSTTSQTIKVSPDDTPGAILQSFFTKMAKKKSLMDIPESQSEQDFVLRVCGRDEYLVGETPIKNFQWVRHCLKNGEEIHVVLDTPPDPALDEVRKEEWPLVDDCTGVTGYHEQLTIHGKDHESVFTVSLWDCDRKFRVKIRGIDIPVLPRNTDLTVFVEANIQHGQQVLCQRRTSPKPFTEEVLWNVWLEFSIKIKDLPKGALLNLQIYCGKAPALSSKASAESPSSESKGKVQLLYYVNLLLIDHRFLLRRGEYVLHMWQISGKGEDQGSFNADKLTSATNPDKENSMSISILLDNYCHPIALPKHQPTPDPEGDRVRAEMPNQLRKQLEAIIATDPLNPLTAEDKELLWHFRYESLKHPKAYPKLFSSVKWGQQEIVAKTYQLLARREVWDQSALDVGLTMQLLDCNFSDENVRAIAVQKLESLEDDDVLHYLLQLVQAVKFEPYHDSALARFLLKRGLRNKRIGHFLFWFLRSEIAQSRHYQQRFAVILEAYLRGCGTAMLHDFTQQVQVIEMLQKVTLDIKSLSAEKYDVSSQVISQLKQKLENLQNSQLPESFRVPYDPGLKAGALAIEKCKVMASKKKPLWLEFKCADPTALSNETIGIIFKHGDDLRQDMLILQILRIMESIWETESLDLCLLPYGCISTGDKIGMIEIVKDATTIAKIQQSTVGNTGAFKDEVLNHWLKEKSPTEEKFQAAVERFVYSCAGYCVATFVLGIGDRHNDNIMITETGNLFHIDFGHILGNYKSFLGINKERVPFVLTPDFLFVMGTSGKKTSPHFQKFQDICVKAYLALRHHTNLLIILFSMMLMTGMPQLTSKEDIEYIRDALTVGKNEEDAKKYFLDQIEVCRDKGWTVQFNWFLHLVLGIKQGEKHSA
Chain of UniProt P11309 (P11309 whole entry, looked up): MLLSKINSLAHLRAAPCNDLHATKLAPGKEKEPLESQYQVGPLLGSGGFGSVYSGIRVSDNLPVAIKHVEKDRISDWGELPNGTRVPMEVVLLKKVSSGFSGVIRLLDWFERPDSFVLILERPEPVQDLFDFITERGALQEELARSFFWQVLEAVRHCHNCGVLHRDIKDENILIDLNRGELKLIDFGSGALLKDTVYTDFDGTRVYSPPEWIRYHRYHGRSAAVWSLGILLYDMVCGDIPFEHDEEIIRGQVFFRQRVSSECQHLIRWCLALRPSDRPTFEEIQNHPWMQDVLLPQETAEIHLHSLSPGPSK
Chain of UniProt Q13362 (Q13362 whole entry, looked up): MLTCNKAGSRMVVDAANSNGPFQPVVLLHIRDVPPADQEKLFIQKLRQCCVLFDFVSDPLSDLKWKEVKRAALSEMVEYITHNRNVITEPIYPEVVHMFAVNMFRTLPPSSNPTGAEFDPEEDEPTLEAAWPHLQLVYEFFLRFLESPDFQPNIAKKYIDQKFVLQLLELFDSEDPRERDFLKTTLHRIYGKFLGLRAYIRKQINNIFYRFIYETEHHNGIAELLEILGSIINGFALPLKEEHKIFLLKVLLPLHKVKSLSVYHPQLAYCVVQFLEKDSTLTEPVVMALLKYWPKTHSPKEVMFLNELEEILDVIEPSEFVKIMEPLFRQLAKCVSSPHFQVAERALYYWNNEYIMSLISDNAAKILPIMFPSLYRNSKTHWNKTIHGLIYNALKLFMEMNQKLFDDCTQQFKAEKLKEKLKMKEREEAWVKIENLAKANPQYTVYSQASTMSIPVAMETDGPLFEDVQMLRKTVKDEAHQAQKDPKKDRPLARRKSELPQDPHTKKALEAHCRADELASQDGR
Chain of UniProt Q16816 (Q16816 whole entry, looked up): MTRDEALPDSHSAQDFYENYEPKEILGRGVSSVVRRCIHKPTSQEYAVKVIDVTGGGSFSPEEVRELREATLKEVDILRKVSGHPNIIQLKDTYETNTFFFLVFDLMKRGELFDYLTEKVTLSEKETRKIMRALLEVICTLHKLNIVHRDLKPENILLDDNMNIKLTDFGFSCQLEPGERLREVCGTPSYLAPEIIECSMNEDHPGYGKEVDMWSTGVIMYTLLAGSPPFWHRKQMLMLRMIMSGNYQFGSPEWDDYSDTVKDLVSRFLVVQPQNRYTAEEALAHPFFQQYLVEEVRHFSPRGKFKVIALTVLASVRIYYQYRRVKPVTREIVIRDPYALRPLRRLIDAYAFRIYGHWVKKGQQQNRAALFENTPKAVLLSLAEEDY
Chain of UniProt Q4G0T1 (Q4G0T1 whole entry, looked up): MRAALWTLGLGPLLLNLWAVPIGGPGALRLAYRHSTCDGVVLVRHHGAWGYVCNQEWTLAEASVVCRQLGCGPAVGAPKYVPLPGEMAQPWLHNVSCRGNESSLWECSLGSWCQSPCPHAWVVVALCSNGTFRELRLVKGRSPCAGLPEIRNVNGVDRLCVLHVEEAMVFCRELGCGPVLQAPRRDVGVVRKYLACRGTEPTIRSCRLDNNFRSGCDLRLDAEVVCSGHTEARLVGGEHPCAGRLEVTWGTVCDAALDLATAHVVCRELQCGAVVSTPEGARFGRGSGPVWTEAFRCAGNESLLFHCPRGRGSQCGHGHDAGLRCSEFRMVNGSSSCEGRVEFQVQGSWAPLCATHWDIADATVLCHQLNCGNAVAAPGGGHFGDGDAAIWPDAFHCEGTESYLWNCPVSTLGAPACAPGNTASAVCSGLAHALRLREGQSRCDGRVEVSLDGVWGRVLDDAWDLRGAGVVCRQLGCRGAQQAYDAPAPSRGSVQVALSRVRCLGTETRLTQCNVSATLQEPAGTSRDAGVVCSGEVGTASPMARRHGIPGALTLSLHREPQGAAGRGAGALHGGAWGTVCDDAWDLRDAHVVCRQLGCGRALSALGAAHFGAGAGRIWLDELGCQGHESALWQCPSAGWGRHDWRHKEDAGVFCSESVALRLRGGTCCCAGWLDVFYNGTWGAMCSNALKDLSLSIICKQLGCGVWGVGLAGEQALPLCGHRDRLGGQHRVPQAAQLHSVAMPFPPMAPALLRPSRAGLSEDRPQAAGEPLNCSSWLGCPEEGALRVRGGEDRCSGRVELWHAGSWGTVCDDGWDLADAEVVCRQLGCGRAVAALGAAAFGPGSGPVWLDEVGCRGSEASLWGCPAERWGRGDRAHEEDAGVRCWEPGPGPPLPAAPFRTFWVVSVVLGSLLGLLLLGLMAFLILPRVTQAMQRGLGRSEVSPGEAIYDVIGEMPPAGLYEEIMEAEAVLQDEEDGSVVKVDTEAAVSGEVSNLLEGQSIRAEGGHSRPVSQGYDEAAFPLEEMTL

Row | Target | log2 fold change
1 | PFN1 (UniProt I3L3D5) | 0.924 (active)
2 | PCBP2 (UniProt F8VRH0) | -0.033
3 | PEX2 (UniProt P28328) | 0.011
4 | PIM1 isoform 2 (UniProt P11309) | -0.068
5 | PPP2R5C isoform 2 (UniProt Q13362) | -0.023
6 | PREP (UniProt H0Y5Y0) | 0.678
7 | PFN3 (UniProt P60673) | -0.706 (active)
8 | PRG4 (UniProt Q92954) | -0.179
9 | PPIC (UniProt P45877) | -0.112
10 | NA (UniProt Q4G0T1) | 0.022
11 | PNPLA4 (UniProt P41247) | 0.165
12 | POM121C (UniProt A8CG34) | 0.146
13 | PMS1 (UniProt P54277) | -0.01
14 | PDIA4, A0A499FI48 | 1.69 (active)
15 | PPP1R11 (UniProt O60927) | 0.16
16 | PHKG1 isoform 2 (UniProt Q16816) | -0.867 (active)
17 | PIK3CG (UniProt P48736) | -0.276 (active)
18 | PLK1 (UniProt P53350) | 0.165
19 | PIK3CD (UniProt O00329) | -0.109
20 | PRR4 (UniProt Q16378) | 0.358
21 | PRADC1 (UniProt Q9BSG0) | 0.057
22 | PIP5K1A (UniProt Q99755) | 0.027
23 | PDE4DIP (UniProt E9PS60) | -0.942 (active)
24 | PYGO2 (UniProt Q9BRQ0) | -0.044
25 | POLR2M (UniProt Q6EEV4) | 0.154
26 | PCLAF (UniProt Q15004) | -0.067
